Test results taken from PubChem BioAssay (Tox21).
Results filed as inconclusive are left out. Calls of active or inactive are those of the source. The call rests on the fitted dose curve; in most records, active means well fitted curve in the direction sought with a large enough effect in the repeat runs; inconclusive means weak or mixed curves; inactive means no such curve, though single readings can be large; an effect the other way counts as inactive or inconclusive.

Assays:
[1] = qHTS RealTime-Glo MT Cell Viability Assay in HEK293 cells - 32 hour (AID 1224868); conditions: RealTime-Glo luminescence; series mostly up to 76.8 µM; further: top concentration of the series differs between compounds; nearly all actives have a fitted effect of over 50% in size
Method in brief: (§1)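 Quantitative high-throughput screen of the Tox21 10K library in HEK293: cells and RealTime-Glo reagents plated together, compound added at 5 h, luminescence monitored through 40 h at 37 C.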

[2] = A CellTox Green Cytotoxicity Assay to monitor cytotoxicity in HEK293 cells - 0 hour (AID 1224869); conditions: CellTox Green fluorescence; series mostly up to 76.8 µM; further: nearly all actives have a fitted effect of over 50% in size
Method in brief: (§2)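 Real-time, in one plate: 600 HEK293 cells/well with dead-cell DNA dye, pinned compound after 5 h, 37 C incubation over 40 h; viable cells give no appreciable fluorescence.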

[3] = qHTS RealTime-Glo MT Cell Viability Assay in HepG2 cells - 40 hour (AID 1224870); conditions: RealTime-Glo luminescence; series mostly up to 76.8 µM; further: nearly all actives have a fitted effect of over 50% in size
Method in brief: (§3)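 HepG2 cells (600/well) mixed with RealTime-Glo MT reagent, settled 5 h at 37 C/5% CO2 before compound addition. Nonlytic NanoLuc luminescence from viable-cell prosubstrate reduction read repeatedly during 40 h treatment at 37 C.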

[4] = A CellTox Green Cytotoxicity Assay to monitor cytotoxicity in HEK293 cells - 40 hour (AID 1224871); conditions: CellTox Green fluorescence; series mostly up to 76.8 µM; further: nearly all actives have a fitted effect of over 45% in size
Method in brief: as §2

[5] = qHTS RealTime-Glo MT Cell Viability Assay in HEK293 cells - 16 hour (AID 1224872); conditions: RealTime-Glo luminescence; series mostly up to 76.8 µM; further: top concentration of the series differs between compounds; nearly all actives have a fitted effect of over 50% in size
Method in brief: as §1

[6] = qHTS RealTime-Glo MT Cell Viability Assay in HepG2 cells - 8 hour (AID 1224873); conditions: RealTime-Glo luminescence; series mostly up to 76.8 µM; further: nearly all actives have a fitted effect of over 55% in size
Method in brief: as §3

[7] = A CellTox Green Cytotoxicity Assay to monitor cytotoxicity in HEK293 cells - 24 hour (AID 1224875); conditions: CellTox Green fluorescence; series mostly up to 76.8 µM; further: nearly all actives have a fitted effect of over 45% in size
Method in brief: as §2

[8] = A CellTox Green Cytotoxicity Assay to monitor cytotoxicity in HepG2 cells - 16 hour (AID 1224876); conditions: CellTox Green fluorescence; series mostly up to 76.8 µM; further: nearly all actives have a fitted effect of over 45% in size
Method in brief: (§4)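 Cytotoxicity was tracked as dead-cell DNA fluorescence in HepG2 cells treated with test compounds at 37 C; each time-point value comes from one kinetic series spanning 0, 8, 16, 24, 32 and 40 h.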

[9] = qHTS RealTime-Glo MT Cell Viability Assay in HepG2 cells - 32 hour (AID 1224877); conditions: RealTime-Glo luminescence; series mostly up to 76.8 µM; further: nearly all actives have a fitted effect of over 55% in size
Method in brief: (§5)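 Compound treatment began 5 h after plating HepG2 cells (600/well) with NanoLuc luciferase and prosubstrate. Plates stayed at 37 C for 40 h; luminescence was captured at six time points, 0 h through 40 h.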

[10] = A CellTox Green Cytotoxicity Assay to monitor cytotoxicity in HepG2 cells - 24 hour (AID 1224878); conditions: CellTox Green fluorescence; series mostly up to 76.8 µM; further: nearly all actives have a fitted effect of over 45% in size
Method in brief: as §4

[11] = A CellTox Green Cytotoxicity Assay to monitor cytotoxicity in HepG2 cells - 40 hour (AID 1224879); conditions: CellTox Green fluorescence; series mostly up to 76.8 µM; further: nearly all actives have a fitted effect of over 40% in size
Method in brief: as §4

[12] = qHTS RealTime-Glo MT Cell Viability Assay in HEK293 cells - 0 hour (AID 1224880); conditions: RealTime-Glo luminescence; series mostly up to 76.8 µM
Method in brief: (§6)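 Kinetic, non-lysing viability readout. Seed HEK293 (600/well) with reagent, incubate 5 h at 37 C/5% CO2, pin 23 nL compound in DMSO, incubate at 37 C, read luminescence at 0, 8, 16, 24, 32, 40 h.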

[13] = A CellTox Green Cytotoxicity Assay to monitor cytotoxicity in HEK293 cells - 32 hour (AID 1224881); conditions: CellTox Green fluorescence; series mostly up to 76.8 µM; further: nearly all actives have a fitted effect of over 40% in size
Method in brief: as §2

[14] = A CellTox Green Cytotoxicity Assay to monitor cytotoxicity in HepG2 cells - 0 hour (AID 1224882); conditions: CellTox Green fluorescence; series mostly up to 76.8 µM; further: nearly all actives have a fitted effect of over 35% in size
Method in brief: as §4

[15] = A CellTox Green Cytotoxicity Assay to monitor cytotoxicity in HepG2 cells - 32 hour (AID 1224883); conditions: CellTox Green fluorescence; series mostly up to 76.8 µM; further: nearly all actives have a fitted effect of over 50% in size
Method in brief: as §4

[16] = A CellTox Green Cytotoxicity Assay to monitor cytotoxicity in HEK293 cells - 8 hour (AID 1224884); conditions: CellTox Green fluorescence; series mostly up to 76.8 µM; further: nearly all actives have a fitted effect of over 35% in size
Method in brief: as §2

[17] = qHTS RealTime-Glo MT Cell Viability Assay in HepG2 cells - 16 hour (AID 1224885); conditions: RealTime-Glo luminescence; series mostly up to 76.8 µM; further: nearly all actives have a fitted effect of over 50% in size
Method in brief: as §5

[18] = qHTS RealTime-Glo MT Cell Viability Assay in HEK293 cells - 24 hour (AID 1224886); conditions: RealTime-Glo luminescence; series mostly up to 76.8 µM
Method in brief: as §1

[19] = qHTS RealTime-Glo MT Cell Viability Assay in HEK293 cells - 40 hour (AID 1224874); conditions: RealTime-Glo luminescence; max response: stronger effect = lower value; further: nearly all actives have a fitted effect of over 50% in size
Method in brief: as §6
On the % scale 0 is the no-effect control and ±100 the full control effect.

Cc1cc(C)c(C(=O)O)c(C)c1
inactive: Potency [1] | Potency [2] | outcome [3] | Potency [4] | Potency [5] | outcome [6] | Potency [7] | Potency [8] | outcome [9] | Potency [10] | Potency [11] | Potency [12] | Potency [13] | Potency [14] | Potency [15] | Potency [16] | outcome [17] | Potency [18]

COS(=O)(=O)O
inactive: Potency [1] | Potency [2] | outcome [3] | Potency [4] | outcome [6] | max response [19] -1.57% | Potency [7] | outcome [9] | Potency [12] | Potency [13] | Potency [14] | Potency [16] | outcome [17] | Potency [18]

CC(=O)O[C@H]1C[C@@H]2CC[C@@]1(C)C2(C)C
inactive: Potency [2] | outcome [3] | Potency [4] | Potency [5] | outcome [6] | Potency [7] | Potency [8] | outcome [9] | Potency [10] | Potency [11] | Potency [12] | Potency [13] | Potency [14] | Potency [15] | Potency [16] | outcome [17] | Potency [18]

CCOC(CN1CCN(CC(C)C(=O)c2ccccc2)CC1)c1ccccc1 (configuration not stated)
inactive: activity change, negative = cytotoxic [1] -29.5% [at 15.8 µM] | cytotoxicity [2] -3.29% [at 15.8 µM] | activity change, negative = cytotoxic [3] 0.0501% [at 15.8 µM] | cytotoxicity increase [4] -2.53% [at 15.8 µM] | viability change, negative = cytotoxic [6] -2.57% [at 15.8 µM] | activity change [7] -4.62% [at 15.8 µM, stronger effect = higher value] | cytotoxicity increase [8] -21.5% [at 15.8 µM] | activity change, negative = cytotoxic [9] 0.188% [at 15.8 µM] | cytotoxicity [10] -18.2% [at 15.8 µM] | cytotoxicity increase [11] -19.9% [at 15.8 µM] | activity change, negative = cytotoxicity [12] 0.0674% [at 15.8 µM] | cytotoxicity increase [13] -3.67% [at 15.8 µM] | cytotoxicity [14] -4.84% [at 15.8 µM] | cytotoxicity increase [15] -18.4% [at 15.8 µM] | cytotoxicity increase [16] -4.22% [at 15.8 µM] | activity change, negative = cytotoxic [17] 0.651% [at 15.8 µM]

CC(C)Nc1ccccc1
inactive: Potency [1] | Potency [2] | outcome [3] | Potency [4] | outcome [6] | max response [19] 3.46% | Potency [7] | Potency [8] | outcome [9] | Potency [10] | Potency [11] | Potency [12] | Potency [13] | Potency [14] | Potency [15] | Potency [16] | outcome [17] | Potency [18]

COC(=O)CCCCC(CCSS/C(CCO)=C(\C)N(C=O)Cc1cnc(C)nc1N)SC(C)=O (configuration not stated)
inactive: Potency [2] | outcome [3] | Potency [4] | Potency [5] | outcome [6] | max response [19] 3.28% | Potency [7] | Potency [8] | outcome [9] | Potency [10] | Potency [11] | Potency [12] | Potency [13] | Potency [14] | Potency [15] | Potency [16] | outcome [17] | Potency [18]

CCCC(CC)c1ccccc1 (configuration not stated)
inactive: Potency [1] | Potency [2] | outcome [3] | Potency [4] | Potency [5] | outcome [6] | max response [19] 11.4% | Potency [7] | Potency [8] | Potency [10] | Potency [11] | Potency [12] | Potency [13] | Potency [14] | Potency [15] | Potency [16] | outcome [17] | Potency [18]

[O]=[Mo](=[O])=[O]
inactive: cytotoxicity [2] -18.1% [at 15.8 µM] | activity change, negative = cytotoxic [3] -4.78% [at 15.8 µM] | cytotoxicity increase [4] -43.2% [at 15.8 µM] | viability change, negative = cytotoxic [6] 2.7% [at 15.8 µM] | activity change [7] -37.6% [at 15.8 µM, stronger effect = higher value] | cytotoxicity increase [8] -8.07% [at 15.8 µM] | activity change, negative = cytotoxic [9] 0.396% [at 15.8 µM] | cytotoxicity [10] -10.8% [at 15.8 µM] | cytotoxicity increase [11] -15% [at 15.8 µM] | cytotoxicity increase [13] -39.2% [at 15.8 µM] | cytotoxicity [14] -4.74% [at 15.8 µM] | cytotoxicity increase [15] -13.6% [at 15.8 µM] | cytotoxicity increase [16] -27.3% [at 15.8 µM] | activity change, negative = cytotoxic [17] 6.22% [at 15.8 µM]

C=CCSSCCC
inactive: Potency [2] | Potency [4] | outcome [6] | Potency [7] | Potency [8] | Potency [10] | Potency [11] | Potency [12] | Potency [13] | Potency [14] | Potency [15] | Potency [16] | outcome [17]

COP(=O)(O)OP(=O)(O)OC
inactive: Potency [2] | outcome [3] | Potency [4] | Potency [5] | outcome [6] | max response [19] 5.3% | Potency [7] | Potency [8] | outcome [9] | Potency [10] | Potency [11] | Potency [12] | Potency [13] | Potency [14] | Potency [15] | Potency [16] | outcome [17] | Potency [18]

CCCCCc1cccc(=O)o1
inactive: Potency [1] | Potency [2] | outcome [3] | Potency [4] | Potency [5] | outcome [6] | max response [19] -0.0336% | Potency [8] | outcome [9] | Potency [10] | Potency [11] | Potency [12] | Potency [13] | Potency [14] | Potency [15] | Potency [16] | outcome [17] | Potency [18]
